Source: PubChem BioAssay
Rows were chosen to be rich in hits. Some 1.4% of all compounds tested hit in one or more screens of this group.
PTHR1 ag: agonists of human PTHR1 parathyroid hormone receptor; Q03431; HEK293 GP2 PTHR1 cells, GloSensor cAMP luminescence, 1 h; Potency, µM (top dose mostly 115 µM), most hits filed as activators; 410,000 compounds, 0.075% hits; also: nearly all actives have a fitted effect of over 55% in size
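HEK-293-derived GP2 cells expressing PTHR1 and a GloSensor cAMP reporter, 3,000/well, plated overnight, given luciferin plus IBMX (each 0.5 mM as added) for 1 h at 37 °C, then compound for 1 h at 37 °C. Luminescence was read after 15 min at room temperature.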
GRP78 ERSR act: inducers of ER stress response in human glioma cells | U87-MG GRP78 promoter luciferase reporter, 16 h | Potency, µM, most hits filed as activators | 420,000 compounds, 0.02% hits | AID 602332; also: series mostly up to about 76 µM; nearly all actives have a fitted effect of over 35% in size
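Stably transfected U87-MG glioma cells carrying a GRP78-based luciferase sensor; 16 h compound incubation. Luminescence end-point read 10 min after Bright-Glo addition at room temperature.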
KCNH2 3.1 inh: KCNH2 3.1 (human) potassium channel inhibition. U2OS KCNH2 3.1, thallium flux FluxOr; active compounds read low. 340,000 compounds, 0.95% hits. activity change, % (tested at about 1.8 µM). AID 720553;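 active = maximum activity change below -70%; inconclusive = maximum activity change from -70% to -50%; inactive = maximum activity change above -50%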;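 also: thallium influx rate constant from kinetic fluorescence after stimulation buffer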
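Thallium flux read-out: FluxOr dye with Red40 quencher in HBSS/HEPES, 45 min at RT. Rate constants from kinetic reads were normalized to positive and negative DMSO controls. Cells: U2OS virally expressing the 3.1 isoform.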
KCNH2 WT inh: KCNH2 (human, wildtype) channel inhibition | Q12809 | U2OS, BacMam KCNH2, thallium flux FluxOr; active compounds read low | activity change, % at 1.84 µM | 340,000 compounds, 0.37% hits | AID 720551;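 active = maximum activity change below -70%; inconclusive = maximum activity change between -70% and -50%; inactive = maximum activity change above -50%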
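U2OS cells were transduced with wild-type KCNH2 virus (2.03 x 10^8 / mL) for 4 h at room temperature, then cultured overnight at 37 C. Thallium flux was read with FluxOr dye. Rate constants were normalized to DMSO controls.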
RXFP1 agonist: RXFP1 (human) receptor agonism | AID 2676 | 370,000 compounds, 0.3% hits | HEK293T-RXFP1 cAMP TR-FRET, 30 min; response scale: percent of porcine relaxin response, buffer zero | Q9HBX9 | Potency, µM (doses to about 57.5 µM), hits mostly activators; also: nearly all actives have a fitted effect of over 60% in size
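cAMP rise read by TR-FRET after 30 min, 37C compound exposure (up to 58 uM) in RXFP1-transfected HEK293 cells with Ro 20174 present. EC50 from Hill-equation fits, with 29 nM porcine relaxin as 100% and buffer as basal.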
RXFP1 antagonist: RXFP1 (human) relaxin receptor antagonism | Q9HBX9 | HEK293-RXFP1, relaxin-stimulated cAMP HTRF, 30 min; active compounds read low | activity change, negative = inhibition, % at 57.5 µM | 350,000 compounds, 0.59% hits;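 active = activity change of -60% or lower, but not beyond a set lower limit; inconclusive = change between -60% and -40%, or beyond the set limit; inactive = change above -40%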
Hits are given with their value; 0 = inactive; ? = inconclusive; - = no result given. Unless noted, calls follow the shape of the dose curve; as a rule, active = well fitted curve in the direction sought with a large enough effect; inconclusive = small, poorly fitted or top-dose-only effect, or another doubt; inactive = no such curve, though single readings can be large; an effect the other way counts as inactive or inconclusive.

SMILES	PTHR1 ag	GRP78 ERSR act	KCNH2 3.1 inh	KCNH2 WT inh	RXFP1 agonist	RXFP1 antagonist
O=C(C[n+]1ccc2ccccc2c1)Nc1cc(C(F)(F)F)ccc1Cl	0	0	-82	0	0	0
Cc1nn(Cc2cccc(C(=O)Nn3cc([N+](=O)[O-])cn3)c2)c(C)c1[N+](=O)[O-]	0	0	0	0	0	0
C[C@@H](NC(=O)C(=O)c1c[nH]c2ccccc12)c1ccccc1	0	0	0	0	-	-
O=C(CCc1ccccc1)N(Cc1cccnc1)c1nc2c(F)cc(F)cc2s1	0	0	-	-	0	-86
Oc1ccccc1OCc1nc2ccccc2s1	0	0	0	0	0	0
c1ccc(NC(=NCc2ccco2)c2ccccc2)cc1	0	0	0	0	0	0
COc1ccc(-c2coc3cc(O)ccc3c2=O)cc1OC	0	0	0	0	0	0
O=C(CCc1nnc(CCCc2ccccc2)o1)NCC(F)(F)F	0	0	-182	-240	0	0
CCOC(=O)N1CCN(C(=O)c2ccc(Cn3c(=S)[nH]c4cc5c(cc4c3=O)OCO5)cc2)CC1	0	0	0	0	0	-92
CCOC(=O)[C@]12CCCC=C1N(Cc1ccc(Cl)cc1Cl)C(=O)[C@H](CC(=O)N1CCN(C(=O)C3CC3)CC1)C2	0	-	-	-	-	-
CC1(C(=O)Nc2ccc3c(c2)OCCO3)CSCC(=O)N1CC(F)(F)F (stereo unspecified)	0	-	-	-	-	-
Cc1nnc(N/N=C/c2cc([N+](=O)[O-])c(N3CCC(C)CC3)cc2N2CCC(C)CC2)n1N	28µM	0	0	0	0	0
Cn1c2c(c(=O)n(C)c1=O)C(C(F)(F)F)(C(F)(F)F)N=C(CCC1CCCCC1)N2	0	0	0	0	0	-65
CCn1c(N)c(C(N)=O)sc1=S	0	0	0	0	0	0
CCCn1c(N)c(C(=O)CN(C)CC(=O)Nc2cc(C)ccc2C)c(=O)[nH]c1=O	0	0	-70	0	0	0
COc1cccc(CC2(CO)CCCN(Cc3ccc(OC)c(C)c3OC)C2)c1 (stereo unspecified)	0	0	-113	-79	0	0
Nc1nonc1-n1nnc(C(=O)N/N=C/c2ccc(OCc3ccccc3F)cc2)c1CN1CCCCC1	0	0	-100.0	0	0	0
COc1cccc(N2CCN(C(=O)c3cccc(-n4c(C)nc5cccnc54)c3)CC2)c1	0	0	-	-	0	?
CC(C(=O)NCC1CCCCC1)N(C)Cc1ccc(Cl)cc1 (stereo unspecified)	0	0	0	0	0	-78
COc1ccccc1N(C)S(=O)(=O)c1ccc(C(=O)NCc2ccccc2CN2CCCC2)cc1	0	0	0	0	-	0
COC(=O)C(NC(=O)c1cccnc1Cl)C(C)C (stereo unspecified)	0	0	0	-120	0	0
O=C(NCc1ccccc1F)c1ccc2ccccc2n1	0	0	0	0	0	0
O=C(N[C@H]1/C=C\[C@@H](O)CCCC1)OCc1ccccc1	0	0	0	0	-	-
CSc1ccc2c(c1)C(N1CCN(C)CC1)Cc1ccc(F)cc1S2 (stereo unspecified)	0	0	-94	?	-	?
CCOC(=O)Cc1csc(N/N=C/c2cccc([N+](=O)[O-])c2)n1	0	0	0	0	0	0
SMILES	PTHR1 ag	GRP78 ERSR act	KCNH2 3.1 inh	KCNH2 WT inh	RXFP1 agonist	RXFP1 antagonist
COc1ccc(Sc2cc(C(F)(F)F)nc(-c3ccccn3)n2)cc1	0	0	0	0	0	0
CCOC(=O)Cn1nc(C)c(NC(=O)c2cccc([N+](=O)[O-])c2)c1C	0	0	0	0	0	0
O=C(COc1ccc(Cl)cc1)OCC(=O)N1CCOCC1	0	0	0	0	-	0
O=C(CSc1ccccc1)Nc1ccc2c(c1)OCO2	0	0	0	0	0	0
O=C(Nc1cccc2c1CCCC2)c1ccc(Cl)c([N+](=O)[O-])c1	0	0	0	0	0	-70
Cc1ccccc1-n1c(=O)n(Cc2ccco2)c(=O)c2[nH]cnc21	0	0	0	0	0	0
Cc1cc(OC(C)C(=O)N(Cc2ccco2)Cc2ccco2)cc(C)c1Cl (stereo unspecified)	0	0	-	-	0	-88
O=C(NC(=S)Nc1ccc(CN2CCCCC2)cc1)c1cc2ccccc2o1	0	0	-94.0	0	0	0
CN(C)CCCN(C(=O)c1ccc2c(c1)CCCC2)c1nc2ccc(F)cc2s1	0	0	-72	?	0	-
COc1ccccc1C(=O)NC(=O)COC(=O)/C(=C/c1ccccc1)NC(C)=O	0	0	-	0	0	0
c1cc2c(cc1C1CCCCC1)c1c3n2CCN[C@H]3CCC1	-	0	-	-	-	-
CCC(=O)N1CCN(c2ccc(NC(=S)NC(=O)c3ccc(OC)c([N+](=O)[O-])c3)cc2)CC1	0	0	-91.1	0	0	0
CCCCc1nc2cc(C(=O)N3CCC(O)CC3)ccc2o1	0	0	0	0	0	0
CCOc1ccc(S(=O)(=O)NCCCn2ccnc2)cc1	0	0	0	0	0	0
COc1ccc(/C=C2\Sc3ccc(C(=O)NC4CC4)cc3N(C)C2=O)cc1OC	0	0	0	0	0	0
CCN1CCN(c2cc(N3CCc4ccccc4C3)c(F)cc2[N+](=O)[O-])CC1	0	0	?	0	0	-115.2
O=C(/C=C/c1ccccc1[N+](=O)[O-])c1ccccc1Br	0	0	0	0	0	-71.8
Nc1cc(-c2cccc(F)c2)nn1S(=O)(=O)c1cccc2nsnc12	0	0	0	0	0	-
CCN1CCN(c2ccc(NC(=O)c3ccc(Br)o3)cc2)CC1	0	0	0	0	0	0
Cc1nn(C)cc1CN1CCC(CO)(CCOc2ccccc2)CC1	0	0	0	0	0	0
CCOC(=O)c1c(NC(=O)CSc2n[nH]c(CNc3ccccc3)n2)sc(C)c1C	0	0	0	0	0	?
O=C(C1CCCCC1)N(Cc1cccnc1)c1nc2c(F)cccc2s1	?	0	-	-	0	-72
Cc1ccc(CNC(=O)Cc2c(C)c3c(cc(C)c4c(C)coc43)oc2=O)cc1	16µM	0	-	-	0	0
COc1ccc(Nc2nc(N)nc(CN3CCC(Cc4ccccc4)CC3)n2)cc1	0	0	-116	0	0	0
CC(C)(C)NC(=O)NC(=O)CN1CCCc2ccccc21	0	0	-88	0	0	0
CCOc1ncccc1C(=O)NCc1ccc(OC)cc1	0	0	0	0	0	0
